In PubChem BioAssay AID449746 (Sanford-Burnham Center for Chemical Genomics, 2010) one finds inhibition data, which are given here for 87 compounds.

For orientation: inhibition means the relative decrease from the control value, in per cent.

Out of some 2,000 compounds screened, about 680 (34%) were called active. No stated cut-off is given here; in the data, active means inhibition mostly above about 28% (no sharp cut-off); inactive means mostly below about 22%. Only a sample is shown.

This test is described as follows: lowers stimulated NF-kB luciferase signal in 697 cells – cell-based, luminescence, single concentration, B-cell NF-kB inhibitor project, confirmation (AID 449746). The note with it: 697 B-cell NF-kB luciferase, PMA/ionomycin, 16 h; at 4 µM; stronger effect = higher value.
Take `OCCCNc1nccc(-c2cc(Nc3cccc(Cl)c3)ncn2)n1`: the inhibition was 85.9% (active).
In the case of `CNC(=O)c1ccc(NC(=O)c2cccc(C(F)(F)F)c2)cc1`, the inhibition was 12.7% (inactive).
Next, `Cc1cc(Nc2cc(N3CCN(C)CC3)nc(Sc3ccc(NC(=O)C4CC4)cc3)n2)n[nH]1`: 27.8% (inactive); `COc1ccccc1OCc1nc2ccccc2s1`: -319% (inactive); `Cc1ccc(O)c(NC(=O)COc2cc(C)ccc2C)c1`: 28.7% (active).
For `O=C(Nc1nc2ccccc2s1)c1ccc2c(c1)OCO2` the value was -466% (inactive).
Next, `Cc1ccc(NC(=O)c2cc([N+](=O)[O-])ccc2Cl)c(O)c1`: 11.5% (inactive); `O=C(O)COc1ccc(-c2nccc(-c3cccs3)n2)cc1`: 55% (active); `COc1ccc(-c2csc(Nc3ccccn3)n2)cc1`: -117% (inactive).
As to `CC[n+]1cc(C)ccc1/C=C/c1ccc(N(C)C)cc1`, the inhibition was 17.4% (inactive).
With `Cc1cccc(-n2c(C)cc(/C=N\NC(=O)c3cccs3)c2C)c1`, the inhibition was -11.6% (inactive).
As for `O=C(NC(Nc1nc2ccc([N+](=O)[O-])cc2s1)(C(F)(F)F)C(F)(F)F)c1ccccc1`, the inhibition is -31.2% (inactive).
Regarding `CCNC(=O)CCc1nc(-c2ccc(C(C)(C)C)cc2)no1`, the inhibition was 79.3% (active).
Next, `COc1ccc(C2=Nc3cc(C)ccc3OC2)cc1`: -255% (inactive).
Next, `Cn1c(=O)cc(SCC(=O)N2CCCC2)c2cc(Cl)ccc21`: 38.2% (active); `Cc1ccc(OCc2nc3ccccc3n2C)cc1`: -216% (inactive); `O=C(C1CCC1)N1CCN(S(=O)(=O)c2ccc([N+](=O)[O-])cc2)CC1`: 30.8% (active).
For `CC(C)CCNC(=O)c1ccc2c(Cl)c3c(nc2c1)CCC3` the value was -231% (inactive); for `CC(C)(C)c1ccc(Oc2ccc(N)cc2)cc1`, 17.2% (inactive); for `CCOC(=O)c1c(-c2ccc(C)cc2C)csc1NC(=O)CSc1nnnn1C`, -192% (inactive).
Take `CNc1nc(Nc2ccc(C)c(Cl)c2)nc(N)c1[N+](=O)[O-]`: the inhibition was -231% (inactive).
For the compound `Cn1c(-c2ccc(F)cc2)cc2onc(-c3ccccc3Cl)c2c1=O`, the inhibition was -244% (inactive).
Take `C/C=C(/C)C(=O)OC1Cc2c(ccc3ccc(=O)oc23)OC1(C)C` (configuration not stated): the inhibition is 50.1% (active).
`Cc1ccc(N/C=C/C(=O)c2ccccc2)cc1C`: the inhibition is -12.9% (inactive).
As for `CCOc1cccc(/C=C/c2ccc3ccccc3n2)c1OC(C)=O`, the inhibition is -337% (inactive).
Next, `CC(C)CC(=O)N/C(N)=N/c1nc2ccccc2s1`: -290% (inactive).
For `CCN1/C(=C\c2ccc3ccccc3[n+]2CC)Sc2cc(C)ccc21` the value was 68.5% (active); for `O=c1c2c(nc3cc(-c4cccc(Cl)c4)[nH]n13)CCCC2`, -285% (inactive).
Next, `O=C(/C=C/c1ccc(OCc2c(F)cccc2Cl)cc1)N1CCOCC1`: -278% (inactive); `C=CCOc1ccc(/C=C2\SC(=S)N(CCC(=O)O)C2=O)cc1`: 54.5% (active); `Clc1ccc(Nc2ccc3ccccc3n2)cc1`: -340% (inactive).
For `COc1cccc(NC(=O)[C@H](Cc2c[nH]c3ccccc23)NC(=O)[C@@H]2Cc3ccccc3CN2)c1`, the inhibition was 0.1% (inactive).
Next, `NS(=O)(=O)c1ccccc1NC(=O)c1c(O)c2ccccc2[nH]c1=O`: -472% (inactive); `Cn1nccc1C(=O)NC1CCCc2c1cnn2-c1ccccc1F` (configuration not stated): 97.9% (active); `Cc1ccc2cc3cc(C(=O)N4CCCCCC4)oc3nc2c1`: -242% (inactive).
For `CC[C@]1(O)CC2CN(CCc3c([nH]c4ccccc34)[C@@](C(=O)OC)(c3cc4c(cc3OC)N(C=O)[C@H]3[C@@](O)(C(=O)OC)[C@H](OC(C)=O)[C@]5(CC)C=CCN6CC[C@]43[C@@H]65)C2)C1` (some centres not stated) the value was -337% (inactive); for `COc1cccc(-c2nc3cc(C)ccc3o2)c1`, -299% (inactive); for `CCC(=O)Nc1ccc2nn(-c3ccc(F)cc3)nc2c1`, -298% (inactive).
For `COc1ccc(/C=N/Nc2ccccc2C(=O)O)cc1` the value was -12.1% (inactive); for `COc1ccc(C(=O)n2nc(-c3ccc(Cl)cc3)nc2N)cc1OC`, 46.5% (active).
`COc1ccc(CNC(=O)CNC(=O)c2sc3ccccc3c2Cl)cc1OC`: the inhibition is 3.3% (inactive).
Next, `Cc1cccc(C(=O)Nc2ccc(CC(=O)O)cc2)c1`: 21.7% (active); `Cc1cccc(Nc2nc(-c3ccccc3)cs2)n1`: -201% (inactive); `Cn1c(-c2ccc(C(F)(F)F)cc2)cc2onc(-c3ccccc3)c2c1=O`: -301% (inactive).
Next, `CCOc1cc(C(=O)N2CCc3cc(OC)c(OC)cc3C2)ccc1OC(F)F`: 43.5% (active).
For `COc1ccc(CNC(=O)[C@@H]2CC=C[C@@H]3CCN(C4CC4)C(=O)[C@@H]32)cc1` the value was 6.95% (inactive).
Take `O=C(NCCCN1CCOCC1)c1cc(-c2ccc(Cl)cc2)on1`: the inhibition was 17.5% (inactive).
Next, `C=CCSc1nc(N)cc(=O)[nH]1`: -19.9% (inactive); `CCOC(=O)c1cc2c(=O)n3ccccc3nc2n(CC(C)C)c1=NC(=O)c1c(-c2c(F)cccc2Cl)noc1C`: 33% (active).
For `CCOc1ccc(C(c2c(C)[nH][nH]c2=O)c2c(C)[nH][nH]c2=O)cc1OCC` the value was 18.2% (inactive); for `C=CCn1c(C)cc(C2=NNC(=NCC)SC2)c1C`, 2.7% (inactive).
As to `O=C(CN1C(=O)c2ccccc2S1(=O)=O)N1CCc2ccccc21`, the inhibition was 32.4% (active).
Next, `COc1c(C)c2c(c(O)c1C/C=C(\C)CCC(=O)O)C(=O)OC2`: -398% (inactive).
Next, `Cn1nccc1C(=O)NC1CCCc2c1cnn2-c1ccc(F)cc1F` (configuration not stated): 105% (active); `COc1cc(/C=N/NC(=O)c2ccc(N3CCCC3=O)cc2)ccc1O`: -89.1% (inactive); `Cc1cc(N)n2nc(-c3ccc(C(C)(C)C)cc3)cc2n1`: -470% (inactive).
For `Cc1ccc(C(=O)C[n+]2cc(-c3ccccc3)n3c2CCCCC3)cc1` the value was 11.4% (inactive); for `Cn1c(=O)n(C)c2cc(C(=O)Nc3ccc4c(c3)OCO4)ccc21`, 35.1% (active); for `COC(=O)C1=C(C(=O)c2ccc(C)cc2)C(c2ccccc2)n2nnnc2N1` (configuration not stated), 22.4% (inactive).
Consider `COc1ccc2nc(SCc3ccccc3)nc(C)c2c1`, for which the inhibition was -295% (inactive).
For `Cc1ccc(-n2cc3ccc([N+](=O)[O-])cc3n2)cc1` the value was -341% (inactive).
Turning to `C[C@@H]1C[C@@H]2O[C@H]2/C=C\C=C\C(=O)Cc2c(Cl)c(O)cc(O)c2C(=O)O1`, the inhibition was 79.9% (active).
For `Fc1ccccc1/C=N/Nc1cc(N2CCCCC2)ncn1` the value was -264% (inactive); for `c1ccc2[nH]c(-c3nc4ccccc4[nH]3)nc2c1`, -191% (inactive); for `OCCN1CCN(C(=S)c2ccc(-c3ccccc3)cc2)CC1`, 47% (active).
Next, `CCOc1ccc(N/C=C/C(=O)c2ccccc2)cc1`: -272% (inactive).
For `CC(C)C[C@@H](N)c1nnc(SCC(=O)c2ccc(Cl)cc2)o1` the value was 56.2% (active); for `COc1ccc(/C=N\NC(=O)c2sc(N)nc2C)cc1OC`, 7.5% (inactive); for `COc1ccc(C(=O)NC2CCCc3c2cnn3-c2cccc(C)c2C)c(OC)n1` (configuration not stated), -397% (inactive).
With `COc1cc(N=Cc2c(O)[nH]c3ccccc23)cc(OC)c1OC`, the inhibition is 20.8% (inactive).
Consider `CCCNC(=O)c1ccc(N2CCC3(CC2)CC(c2cccc(Br)c2)=NO3)c(NC(=O)c2ccco2)c1`, for which the inhibition was 16.6% (inactive).
Next, `CCCc1nc2c(C)cc(-c3nc4ccccc4n3C)cc2n1Cc1ccc(-c2ccccc2C(=O)O)cc1`: 28.4% (active).
With `COc1ccc(/C=C2\SC(=S)N(CCC(=O)Nc3ccccn3)C2=O)cc1OC`, the inhibition was 10.2% (inactive).
Consider `COc1ccc(-c2nc(-c3ccccc3)no2)c(OC)c1`, for which the inhibition is -330% (inactive).
For `Clc1ccc2nc(CSc3ccccc3)cn2c1` the value was -248% (inactive); for `Cn1c(-c2ccc(C(=O)c3ccccc3)s2)nc2ccccc21`, -249% (inactive).
In the case of `COc1cccc(/C=C/c2ccc3ccccc3n2)c1OC(C)=O`, the inhibition is -459% (inactive).
With `C/C(=N\Nc1nc(Nc2ccccc2)nc(N2CCOCC2)n1)c1cccs1`, the inhibition is 34.2% (active).
As for `CCCCCc1ccc(-c2ccc(C(=O)O)cc2)nc1`, the inhibition was -165% (inactive).
Consider `O=c1[nH]c(-c2ccccc2)c(-c2ccccc2)[nH]1`, for which the inhibition was 25.8% (inactive).
Next, `CCc1ccc2oc(-c3ccc(N)cc3)nc2c1`: -417% (inactive); `O=C(O)CCn1c(O)c(C=C2N=c3ccccc3=N2)sc1=S`: 58.5% (active); `COc1ccc(-n2nnnc2-c2nc3ccccc3s2)cc1`: -323% (inactive).
On to `CCn1c(O)c(N=NC2=NC(=O)CS2)c2cc(C)ccc21`, for which the inhibition is 17.4% (inactive).
Take `Cc1cc2nc(-c3ccc(NC(=O)c4cccnc4)cc3)oc2cc1C`: the inhibition was -187% (inactive).
With `COc1ccc(Nc2nc(-c3ccccc3)cs2)cc1`, the inhibition is -131% (inactive).
For `Cc1cc(N=Nc2ccc3ccccc3c2)ccc1O` the value was -266% (inactive).
